Compound activity: PubChem BioAssay, Buhrlage Lab, Dana-Farber Cancer Institute and Novartis Institutes for BioMedical Research (Cambridge, Mass)
USP28 inh: blocks human USP28 ubiquitin-rhodamine cleavage. 3% of 47,000 active. purified USP28, Ub-rhodamine cleavage fluorescence, 30 min. AID 1645857. inhibition, % at 25 µM. Q96RU2
USP30 block: human USP30 deubiquitinase inhibition; purified USP30, Ub-rhodamine cleavage fluorescence; inhibition, % at 25 µM; 5.3% of 47,000 active; AID 1645860
OTUD3 block: inhibitors of human OTUD3 deubiquitinase | Q5T2D3 | purified OTUD3, Ub-rhodamine fluorescence, 2 h | inhibition, % at 25 µM | 0.7% of 47,000 active | AID 1645858
USP17 inh: inhibitors of human USP17 deubiquitinase; A8MUK1; purified USP17, Ub-rhodamine cleavage fluorescence, 3 h; inhibition, % at 50 µM; 6.5% of 47,000 active
Target sequence (A8MUK1 whole entry, looked up): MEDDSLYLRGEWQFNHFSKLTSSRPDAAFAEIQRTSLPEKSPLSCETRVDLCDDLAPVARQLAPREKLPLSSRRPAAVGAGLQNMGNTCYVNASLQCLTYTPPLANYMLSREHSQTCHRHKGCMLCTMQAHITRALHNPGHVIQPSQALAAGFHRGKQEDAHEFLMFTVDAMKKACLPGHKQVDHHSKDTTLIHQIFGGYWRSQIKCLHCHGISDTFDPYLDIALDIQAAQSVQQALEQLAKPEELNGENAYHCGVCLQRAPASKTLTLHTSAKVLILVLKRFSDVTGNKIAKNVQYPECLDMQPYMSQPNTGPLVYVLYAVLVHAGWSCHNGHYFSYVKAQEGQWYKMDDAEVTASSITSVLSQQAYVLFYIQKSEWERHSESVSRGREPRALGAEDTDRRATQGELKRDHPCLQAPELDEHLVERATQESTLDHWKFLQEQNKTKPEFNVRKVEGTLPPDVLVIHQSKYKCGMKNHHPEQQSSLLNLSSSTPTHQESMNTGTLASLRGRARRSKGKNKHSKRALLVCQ
Hits are given with their value; - = inactive; . = no result given. Hits are enriched below; roughly 11% of the tested compounds scored in any of these assays. Rule as the data show it: active = inhibition above about 30%; inactive = the rest.

SMILES | USP28 inh | USP30 block | OTUD3 block | USP17 inh
O=C(Cn1ccc2ccc(N3CCOCC3)nc21)NCc1ccc(F)cc1F | - | - | - | -
Cc1ccc(S(=O)(=O)N(C)Cc2cc3cc(C)ccc3[nH]c2=O)cc1 | . | . | - | 56.9
O=C(COc1ccc(F)cc1)Nc1cc(F)c2nc(N3CCOCC3)ccc2c1 | - | - | - | 51
O=C(/C=C/c1ccccc1)NCCC(c1ccccc1)c1ccccc1 | - | - | - | -
CN(C)c1cc(-n2cnc(C(=O)Nc3ccccc3)c2)ncn1 | - | - | - | -
Cc1ccc2c(c1)C(=O)N(CC(=O)Nc1c(C)nn(C)c1C)CC1(CCOCC1)O2 | - | - | - | -
Cc1ccc(NC(=O)Nc2ccc(C)n(CC(=O)N3CCCCC3)c2=O)cc1 | - | - | - | -
Cc1ccc(S(=O)(=O)c2cnc3ccccc3c2N2CCCCCC2)cc1 | - | - | - | -
COc1ccc(S(=O)(=O)c2ccc(NC(=O)c3cccc(Cl)c3)cc2C#N)cc1 | - | - | - | 32.5
O=C(/C=C/c1ccc2c(c1)OCO2)c1ccc(-n2cncn2)cc1 | . | . | - | 45
COc1cccc(S(=O)(=O)N2CCn3nc(C(C)(C)C)cc3C2)c1 | - | 79 | - | -
CC1=C[C@H]2[C@@H](CC1)[C@H](C)CC[C@H]2C(C)C(=O)O (some centres undefined) | - | - | - | -
O=C(COC(=O)CCCc1c[nH]c2ccccc12)Nc1ccc2c(c1)OCO2 | 40 | - | - | -
COc1cc2c(cc1CN1CCOC(c3cc(Nc4ccccn4)cc(C)n3)C1)OCCO2 (centres undefined) | - | - | - | -
COc1ccc(OC)c(NC(=O)CN2c3ccccc3S(=O)(=O)c3ccccc32)c1 | - | - | - | -
NC(=O)COc1ccc(C2=NO[C@]3(C(=O)Nc4ccccc43)[C@H]2C(=O)c2ccco2)cc1 | - | - | - | -
COc1ccccc1NS(=O)(=O)c1ccc2oc(SCC(=O)c3ccccc3)nc2c1 | 64.4 | - | - | -
C=C(CCC(C)(C)/C=C/CC/C(C)=C/COC(COP(=O)(O)O[C@@H]1OC(C(N)=O)[C@@](C)(O)[C@H](OC(N)=O)C1O[C@@H]1OC(CO[C@@H]2OC(CO)[C@H](O)[C@H](O)C2O)[C@H](O[C@@H]2OC(CO)[C@H](O[C@@H]3OC(C(=O)NC4=C(O)CCC4=O)[C@H](O)[C@H](O)C3O)[C@H](O)C2NC(C)=O)C(O)[C@@H]1NC(C)=O)C(=O)O)CC1C(=C)CCCC1(C)C (some centres undefined) | 44.1 | - | - | -
Cc1ccc(S(=O)(=O)Nc2ccccc2CCc2nc3ccccc3[nH]2)cc1 | - | - | - | -
COCCn1cnc2c(-c3ccccc3)cn(CC(=O)Nc3ccc4c(c3)OCO4)c2c1=O | - | - | - | 40
O=C(NCc1cccc(NC(=O)C2CC2)c1)Nc1cccc2ccccc12 | - | - | 41.8 | 54.3
COc1ccc(C(=O)Nc2ccccc2C(=O)NC(Cc2ccc(O)cc2)C(=O)NNC(=O)Cc2ccc(OC)c(OC)c2)cc1 (centres undefined) | - | 31 | - | 31
COc1cccc(-c2ocnc2C(=O)Nc2ccc(C)cc2C)c1 | - | 33.6 | - | 39.1
COc1ccc(CNC(=O)c2nc(-c3ccc4cc[nH]c4c3)no2)cc1 | - | 41 | - | -
COc1ccc(-c2ccc(C#N)c(SCc3cc4c(cc3Cl)OCO4)n2)cc1 | - | - | - | 42.6
SMILES | USP28 inh | USP30 block | OTUD3 block | USP17 inh
Cn1cccc1C(=O)NC1CC(=O)N(c2ccc3c(c2)OCO3)C1 (centres undefined) | - | - | - | -
CCCCN1CC(C(=O)Nc2ccc(C(=O)Nc3ccc(Br)c(C)c3)cc2)CC1=O (centres undefined) | - | - | - | 39
O=C(NCCc1ccc(Cl)cc1)c1ccc(CNS(=O)(=O)c2ccccc2)cc1 | 59.7 | 83.8 | - | -
Cn1ncc2c(N3CCOCC3)nc(C(=O)NCc3ccc(Cl)cc3)nc21 | - | - | - | -
CN(C)CCCN(C(=O)c1ccco1)c1nc2ccc(F)cc2s1 | - | - | - | -
CC(=O)Nc1ccc([C@H]2OCC(=O)N(C3CCOCC3)[C@@H]2CO)cc1 | - | 51 | - | -
COc1ccc(C)cc1NC(=O)c1ccc(-c2cncnc2)nc1 | - | - | - | -
O=c1c2ccccc2ncn1C1CCN(S(=O)(=O)c2cccc(F)c2)CC1 | - | - | - | -
Fc1cccc(-n2cc(-c3noc(-c4ccccn4)n3)nn2)c1 | 80.9 | 88.5 | - | 30.1
Cc1nnc(-c2csc(S(=O)(=O)NC3CCCCCC3)c2)o1 | - | - | - | -
Cc1c(C(=O)NCc2cccc(F)c2)sc2ncnc(N3CCCC3)c12 | - | - | - | -
